Data reported in PubChem BioAssay (NCI).
The panel holds about 83,000 compounds, 20% with a hit somewhere; the sample as a whole holds those more often.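 For each line, cells grew in 96-well plates with the test compound present at a single concentration for 48 hours.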 Values without a mark were called inactive. Activity calls are given as the source filed them. Rule for the calls: active = growth percent below 10; inactive = the rest.

Experiments:
Assay in all cases: NCI-60 one-dose screen, 48 h (100 = growth as untreated, 0 = no growth, -100 = all killed)
Conditions in all cases: 10 µM
NCI-H322M lung = test system: NCI-H322M lung
HOP-62 NSCLC = test system: HOP-62 NSCLC
NCI-H460 lung = test system: NCI-H460 lung
HOP-92 NSCLC = test system: HOP-92 NSCLC
NCI-H522 lung = test system: NCI-H522 lung
A549/ATCC NSCLC = test system: A549/ATCC NSCLC
786-0 renal = test system: 786-0 renal
COLO 205 colon = test system: COLO 205 colon
NCI-H226 lung = test system: NCI-H226 lung

Compound	growth (NCI-H322M lung) [%]	growth (HOP-62 NSCLC)	growth (NCI-H460 lung)	growth (HOP-92 NSCLC)	growth (NCI-H522 lung)	growth (A549/ATCC NSCLC) [%]	growth (786-0 renal) [%]	growth (COLO 205 colon)	growth (NCI-H226 lung)
CCCCCCCCO	108	99.6%	103%	107%	107%	100	102	114%	
O=S(=O)(Cc1ccccc1)c1ccccc1	118	104%	112%	105%	104%	98.6	101	112%	
CC1(O)OC(COc2ccc(Cl)cc2)COC1O (stereo not drawn)	104	106%	106%	105%	104%	106	105	126%	102%
CCC(C)(C)C1CCC(O)CC1 (stereo not drawn)	103	90.5%	103%			106		110%	103%
O=[N+]([O-])c1ccc(O)c(S(=O)(=O)O)c1	126	101%	109%		104%	106	104	122%	102%
O=C(O)CCC(=O)OC(C1CO1)C(OC(=O)CCC(=O)O)C1CO1 (stereo not drawn)	112	102%	103%		91%	97.4	103	99.9%	96.5%
CCCOC(=O)C(O)c1ccccc1 (stereo not drawn)	132	99.8%	107%	95%		126		115%	105%
O=C(Cc1nc2ccc([N+](=O)[O-])cc2nc1CC(=O)c1cccnc1)c1cccnc1	51	25.6%	48.1%	69.8%	18.5%	64.8	15.8	121%	52.2%
CC(=O)OC1CC2C(C)(C)OC3CC(=O)OCC32C2CCC3(C)C(=CCC3c3ccoc3)C12C (stereo not drawn)	111		108%	-13% (active)	35.6%	104	103	76.1%	98.7%
CCCCC(O)c1ccccc1 (stereo not drawn)	101	110%	105%		108%	100	104	105%	97.2%
NNc1ccccc1C(=O)O	128	104%	110%	98.1%		109	113	107%	96%
CCOC(=O)C1=C(C)NC(=O)NC1c1cccs1 (stereo not drawn)	111	109%	118%	107%	101%	94.8	106	107%	110%
Cc1ccncc1C(N)=O	104	98.6%	101%		101%	108	106	124%	95.4%
CC(C)(O)C#CC#CC(C)(C)O	102		104%		82.5%	91.5	106		79.4%
CCN(CC)c1ccc2nc3ccc(=[N+](CC)CC)cc-3oc2c1	10.7	1.25% (active)	6.72% (active)	15.7%	-29.6% (active)	18.5	34.9	-69.9% (active)	-46.9% (active)
COc1ccc(C2OC(N)=C(O)C2=O)cc1OC (stereo not drawn)	102	105%	110%	98%	93.6%	118	101	125%	97.5%

Compound	growth (NCI-H322M lung) [%]	growth (HOP-62 NSCLC)	growth (NCI-H460 lung)	growth (HOP-92 NSCLC)	growth (NCI-H522 lung)	growth (A549/ATCC NSCLC) [%]	growth (786-0 renal) [%]	growth (COLO 205 colon)	growth (NCI-H226 lung)
CCS(=O)(=O)CCCl	97.1	105%	109%	92.3%	90%	97.4	105	126%	114%
CCOc1ccc(/C=N/N=C(N)N)cc1OCC	110	106%		99.4%	99.2%	95.7	100	107%	93.3%
CCCC1(c2ccccc2)NC(=O)NC1=O (stereo not drawn)	124	102%	109%	78.4%		119		114%	97%
C/C(O)=C(\C=N\C(N)=S)C(=O)Nc1ccccc1	104	90.9%	99.9%		83.7%	100	105	104%	87.1%
O=C1OC(=O)C2C1C1(Cl)C(Cl)=C(Cl)C2(Cl)C2C(=O)OC(=O)C21 (stereo not drawn)	107	104%	107%				102	93.9%	97.5%
O=C(O)CSCSCC(=O)O	108	91.5%	104%				103	100%	95.2%
CCC/C=C(/C(C)=O)C(=O)OCC	110	108%	114%		111%	90.8	113	113%	95.7%
OC1CCCc2ccccc21 (stereo not drawn)	89.6	104%	101%			51.3	103	115%	104%
CN(C)c1nc2c([nH]1)c(=O)n(C)c(=O)n2C	105		103%		73.1%	92.2	105		81.2%
CCOc1ccc(Br)cc1/C=N\N=C\c1cc(Br)ccc1OCC	111	108%	103%	92.2%	104%	104	105	119%	97.6%
Cc1cc2nc(CC(=O)c3ccccc3)c(=O)[nH]c2cc1C	98.7	96.2%	97.9%	88.5%	81.2%	105	98.3	114%	87%
O=C(NCc1ccco1)Nc1c(Cl)cc(Cl)cc1Cl	106	97.3%	103%	79.6%		102	97.2	107%	99.6%
c1csc(-c2cc(-c3cc(-c4cccs4)[nH]n3)n[nH]2)c1	94.4	88.3%	107%	93.6%	88.9%	107	98.9	114%	79.1%
O=C(O)CCCC(=O)O	98.9	97.7%	101%	72.6%	99.7%	97.9	106	97.1%	
N/N=C(/Cc1ccccc1)NNC(N)=S	82.7		103%	119%	72.4%	74.4	111		108%
